Drawing on PubChem BioAssay AID449762 (Southern Research Specialized Biocontainment Screening …, 2010), this text covers inhibition for 57 compounds.

Broadly, the inhibition is the relative decrease from the control value, in per cent.

The whole screen tested about 330,000 compounds, of which about 1,900 (0.58%) were called active. Another 4% or so got no clear call; they are omitted. Rule as the data show it: inconclusive = inhibition above about 70% without an active follow-up result; inactive = below that. The list is a sample of the results. Measured potencies and affinities stand elsewhere.

The nature of this test: M. tuberculosis growth inhibition, HTS (AID 449762).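 Also: bacterial growth assessed after seven days of incubation.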 The note with it: M. tuberculosis H37Rv growth inhibition, 7H9 media; at 25 µM; hits give high values.
With `Cn1c(=O)c2c(nc(CN3CCN(c4ccc(F)cc4)CC3)n2Cc2ccccc2F)n(C)c1=O`, the inhibition is -1.15% (inactive).
In the case of `Cc1cc(C(=O)OCC(=O)Nc2cccnc2Cl)c2ccccc2n1` it was 3.92% (inactive); in that of `COc1ccc(OC)c(C(=O)NC(CC(N)=O)c2ccc(NCC3CC3)c([N+](=O)[O-])c2)c1` (configuration not stated), 8.73% (inactive).
As for `COc1ccc(CCNc2ccc(C(CC(N)=O)NC(=O)c3cc(OC)ccc3OC)cc2[N+](=O)[O-])cc1` (configuration not stated), the inhibition was -2.34% (inactive).
Consider `Cc1cc(C(=O)COc2ccc3ccc(=O)oc3c2)c(C)n1C`, for which the inhibition is -2.83% (inactive).
Take `Cc1cc(-n2c(C)cc(C(=O)COc3ccc(F)c(F)c3)c2C)no1`: the inhibition is 12.9% (inactive).
The result for `Cc1ccc(Cl)cc1N1CCN(Cc2cc3c(cc2O)CCC3)CC1` reads -2.77% (inactive); that for `COc1cccc(CN(C)C(=O)c2cc(S(=O)(=O)NCc3ccccc3)ccc2C)c1OC`, -0.57% (inactive); that for `COc1ccc(-c2nc(C#N)c(NCc3cccnc3)o2)cc1OC`, -2.1% (inactive).
In the case of `Cc1ccc(-n2cc(CNCCN3CCOC3=O)c(-c3ccc(F)cc3)n2)cc1` it was 6% (inactive); in that of `COc1ccc(-c2nn(-c3ccccc3F)cc2CNCCn2nc(C)cc2C)cc1`, 63.9% (inactive); in that of `O=C(CS(=O)(=O)c1ccccc1)Nc1ccc(Cl)cn1`, -23.7% (inactive).
In the case of `O=C(CCNC(=O)N1CC(=O)Nc2ccccc21)Nc1ccc(F)c(Cl)c1` it was 1.86% (inactive); in that of `Nc1nc(SCc2c(F)cccc2Cl)[nH]c(=O)c1-c1ccccc1`, 3.32% (inactive); in that of `CCC(=O)N1c2ccc(S(=O)(=O)CCC(=O)N3CCN(c4ccccc4F)CC3)cc2CC1C` (configuration not stated), -7.68% (inactive).
Consider `CCOC(=O)N1CCN(C(=O)CCS(=O)(=O)c2ccc3c(c2)CC(C)N3C(=O)CC)CC1` (configuration not stated), for which the inhibition was 7.71% (inactive).
In the case of `CCCCn1c(N)c(N(CC(C)C)C(=O)CCCc2nc3ccccc3s2)c(=O)[nH]c1=O` it was -2.46% (inactive); in that of `Cc1cc(C)n(S(=O)(=O)c2ccc3oc(=O)ccc3c2)n1`, 2.71% (inactive); in that of `CCCCC(=O)NC(Nc1sc2c(c1C(N)=O)CCCC2)(C(=O)OCC)C(F)(F)F` (configuration not stated), 5.17% (inactive).
The result for `Cc1ccc(-n2nnnc2SCC(=O)c2c(N)n(C3CC3)c(=O)[nH]c2=O)c(C)c1` reads -6.46% (inactive); that for `COc1ccc(C(=O)C2CCCN(C3CSCCSC3)C2)c(OC)c1` (configuration not stated), 5.9% (inactive); that for `COc1ccc(C(=O)C2CCCN(C3CSCCSC3)C2)cc1OC` (configuration not stated), -3.92% (inactive).
As for `CCOC(=O)c1c(C)nc2sc(C(N)=O)c(N)c2c1-c1ccc(OC)cc1`, the inhibition is -6.87% (inactive).
The result for `NC(=O)CCN(Cc1ccccc1)S(=O)(=O)c1ccccc1` reads -1.39% (inactive).
The result for `CCCCNC(=O)COC(=O)CNC(=O)c1cc(Cl)cc([N+](=O)[O-])c1` reads 6.26% (inactive).
With `C=CCn1cnc2c(oc3ccccc32)c1=O`, the inhibition is 0.22% (inactive).
Consider `c1ccc(-n2ncc3c(N4CCCCC4)ncnc32)cc1`, for which the inhibition was -3.33% (inactive).
The result for `c1ccc(CNc2ncnc3c2cnn3-c2ccccc2)cc1` reads -6.95% (inactive); that for `CCCCNc1ncnc2c1cnn2-c1ccccc1`, 11.5% (inactive); that for `CCN1CCN(c2ncnc3c2cnn3-c2ccccc2)CC1`, -10% (inactive).
`CC(C)(C)c1ccc(-c2noc(C(=O)NN)n2)cc1`: the inhibition is -2.97% (inactive).
The result for `NS(=O)(=O)c1ccc(NC(=O)COC(=O)CN2C(=O)C3CC=CCC3C2=O)cc1` (configuration not stated) reads -21.8% (inactive); that for `Cn1cc(C(=O)c2ccccc2)cc1-c1nc2ccccc2n1C`, 24.3% (inactive).
In the case of `Cn1cc(C(=O)c2ccc(F)cc2)cc1-c1nc2ccccc2n1C` it was 65.4% (inactive).
For `O=C(COC(=O)c1ccccn1)Nc1ccc2c(c1)OCCO2`, the inhibition was -1.75% (inactive).
In the case of `CNC(=O)COc1ccc(Nc2nnc(-c3ccc(C)c(S(N)(=O)=O)c3)c3ccccc23)cc1` it was 3.37% (inactive); in that of `CC(=O)c1ccc(NC(=O)C(C)OC(=O)c2cccc(-n3cnnn3)c2)cc1` (configuration not stated), -2.06% (inactive).
The result for `CCOC(=O)c1cn(Cc2ccc(Cl)cc2Cl)c2cc(C)nn2c1=O` reads -10.3% (inactive); that for `CCCCCc1ccc(-c2cn(Cc3ccc(C)cc3)nn2)cc1`, 2.43% (inactive).
As for `COc1ccc(-c2cn(Cc3cccc(OC)c3)nn2)cc1`, the inhibition was -1.15% (inactive).
As to `CCN(C(=O)COC(=O)c1cc(-c2ccc3cc(OC)ccc3c2)nc2ccccc12)C1CCS(=O)(=O)C1` (configuration not stated), the inhibition was 12.4% (inactive).
The result for `CN1N=C(/C=C/c2ccccc2)CCC1=O` reads -6.09% (inactive); that for `COC1C(OC(=O)c2ccc(C)[nH]2)C(O)C(Oc2ccc3c(O)c(NC(=O)c4ccc(O)c(CC=C(C)C)c4)c(=O)oc3c2Cl)OC1(C)C` (configuration not stated), -2.53% (inactive).
In the case of `Cc1c(O)ccc2c(O)c(NC(=O)c3ccc4c(c3)CCC(C)(C)O4)c(=O)oc12` it was 1.87% (inactive); in that of `COc1ccc([C@H]2CC(=O)C=C(c3cccc(CO)c3)C2)cc1`, -3.53% (inactive); in that of `COc1cc(NC(=O)C/C(C)=N/NC(=O)Cc2ccccc2)c(OC)cc1Cl`, 9.08% (inactive).
In the case of `COc1cc(NC(=O)C/C(C)=N/NC(=O)c2cccc(O)c2)c(OC)cc1Cl`, the inhibition is -0.8% (inactive).
In the case of `COc1ccc(NS(=O)(=O)c2ccc(NC(=O)C3CCCO3)cc2)cc1` (configuration not stated) it was -9.85% (inactive).
In the case of `COc1cccc(C2(C)NC(=O)N(CC(=O)Nc3ccc(N4CCOCC4)cc3)C2=O)c1` (configuration not stated) it was -10% (inactive); in that of `CCCCOc1cccc(C(=O)Nc2ccc(NC(=O)c3cccs3)cc2)c1`, 2.91% (inactive).
Regarding `Cc1ccccc1NCc1nc2ccccc2n1C`, the inhibition is 2.8% (inactive).
In the case of `Cn1c(CNc2ccc(O)cc2)nc2ccccc21`, the inhibition was -0.5% (inactive).
Consider `CC(=O)Nc1ccc(S(=O)(=O)Nc2ccc(N3CCOCC3)cc2)cc1`, for which the inhibition is 1.49% (inactive).
As for `CC(=O)Nc1ccc(N2CCCCC2)cc1`, the inhibition was 1.6% (inactive).
The result for `O=C(O)c1cccc(N2C(=O)C3C4C=CC(C4=C(c4ccccc4)c4ccccc4)C3C2=O)c1` (configuration not stated) reads 4.23% (inactive).
The result for `CC(=O)C[C@@H](O)CC(=O)[C@@H]1OC(=O)CCCCCCCCc2ccccc21` reads 0.55% (inactive); that for `CCC(C)(C)NC(=O)C(c1ccncc1)N(Cc1ccc(C)cc1)C(=O)c1csnn1` (configuration not stated), -0.23% (inactive).
